Consider 55 compounds from PubChem BioAssay AID602438 (Sanford-Burnham Center for Chemical Genomics, 2012).

Screen size: about 360,000 compounds; about 3,100 (0.86%) were called active.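 Rule for the calls: active = inhibition or corrected inhibition above about 18%, plus a signal ratio from 0.5 to 1.5 (limit read from the data, passing the limit was not always enough); inactive = the rest.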 The list comes from a sample in which actives are over-represented; it also holds similar structures and randomly drawn compounds.

For the test, the target named is Neuropilin-1 (Homo sapiens) (UniProt O14786). Description: modulators of CendR peptide binding to NRP-1, primary screen, biochemical, fluorescence polarization, uHTS (AID 602438). Particulars: FAM-RPARPAR peptide binding to NRP-1, fluorescence polarization; at 25 µM; active compounds read high. Background: Polarisation of emitted light reports the rotation of a fluorescent probe.
Neuropilin-1 (Homo sapiens), sequence (O14786 whole entry, looked up): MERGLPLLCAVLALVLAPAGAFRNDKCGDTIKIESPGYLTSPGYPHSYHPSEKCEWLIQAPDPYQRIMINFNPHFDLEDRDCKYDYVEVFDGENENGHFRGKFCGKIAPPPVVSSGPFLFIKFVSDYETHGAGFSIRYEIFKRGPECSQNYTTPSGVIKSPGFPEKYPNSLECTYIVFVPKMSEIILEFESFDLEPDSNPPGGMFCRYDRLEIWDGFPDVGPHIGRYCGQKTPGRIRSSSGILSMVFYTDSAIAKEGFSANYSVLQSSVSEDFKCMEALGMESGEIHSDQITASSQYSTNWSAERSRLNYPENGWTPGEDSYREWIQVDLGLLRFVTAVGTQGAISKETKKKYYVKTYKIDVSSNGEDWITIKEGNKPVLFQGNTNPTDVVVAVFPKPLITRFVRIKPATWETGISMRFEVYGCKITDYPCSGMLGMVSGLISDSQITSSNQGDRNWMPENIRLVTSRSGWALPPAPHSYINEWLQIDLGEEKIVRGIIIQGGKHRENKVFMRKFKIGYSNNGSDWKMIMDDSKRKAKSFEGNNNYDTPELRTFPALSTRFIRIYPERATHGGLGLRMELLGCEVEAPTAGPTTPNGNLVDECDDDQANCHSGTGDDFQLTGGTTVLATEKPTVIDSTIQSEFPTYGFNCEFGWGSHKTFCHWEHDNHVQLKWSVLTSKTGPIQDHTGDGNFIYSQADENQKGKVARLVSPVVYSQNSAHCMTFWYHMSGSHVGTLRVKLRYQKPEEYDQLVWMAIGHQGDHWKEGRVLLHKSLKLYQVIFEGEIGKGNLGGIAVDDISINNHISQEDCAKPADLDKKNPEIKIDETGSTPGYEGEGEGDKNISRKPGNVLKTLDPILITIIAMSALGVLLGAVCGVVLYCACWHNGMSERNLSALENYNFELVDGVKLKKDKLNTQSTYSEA
Turning to `Cc1nnc(SCC(=O)NC(=O)NC2CCCC2)n1N`, the inhibition was 30.1% (active).

Regarding `CC(NCc1nc2ccccc2n1C)C12CC3CC(CC(C3)C1)C2` (stereo not given), the inhibition is -3.5% (inactive).

`Cc1cc(C)nc(NC(=O)/C=C/c2ccc(Cl)cc2)n1`: the inhibition is 6.6% (inactive).

As for `Cc1cc(C)cc(N(CC(=O)N2CC=C(c3ccccc3)CC2)S(=O)(=O)c2c(C)noc2C)c1`, the inhibition was -1.1% (inactive).

Turning to `Cc1ccc(-n2c(C)cc(/C=N\NC(=O)CC(=O)NC(C)C)c2C)cc1`, the inhibition was 32.4% (active).

Turning to `C/C(N)=C(\C#N)C(=O)NCCc1ccccn1`, the inhibition was -1.8% (inactive).

Regarding `COC(=O)Cc1ccc(OCC(=O)Nc2ccc(OC(F)(F)F)cc2)cc1`, the inhibition is 1.7% (inactive).

Consider `O=C(CSCc1c(F)cccc1Cl)NCC1CCCO1` (stereo not given), for which the inhibition was -9.5% (inactive).

As to `CCOC(=O)/C=C/c1ccc(C(F)(F)F)cc1S(=O)(=O)NC(C)(C)C`, the inhibition was 26.8% (active).

As for `CCOC(=O)C1=C(c2ccccc2)NC(=O)NC1c1cc(OC)c(OC)cc1OC` (stereo not given), the inhibition is -1.4% (inactive).

Turning to `Cc1ccc(S(=O)(=O)N2CCC(=O)N([C@H](COCc3ccccc3)C(C)C)CC2)cc1`, the inhibition is -3.6% (inactive).

Consider `COc1cc(/C=N\NC(=O)CNC(=O)c2cccc([N+](=O)[O-])c2)ccc1O`, for which the inhibition was 21.9% (active).

For `Cn1c(=O)c2c(nc(OCc3cccnc3)n2Cc2ccccc2)n(C)c1=O`, the inhibition was 28.5% (active).

Turning to `CCCCCNC(=O)c1cccnc1SCC(=O)Nc1ccccc1OC`, the inhibition is -0.3% (inactive).

For `CCN(CC)S(=O)(=O)c1ccc(C(=O)N2CCN(C3=NS(=O)(=O)c4ccccc43)CC2)cc1`, the inhibition is -0.8% (inactive).

Turning to `N#C/C=C\Oc1ccc(Cl)cc1N`, the inhibition is -3.7% (inactive).

As for `Cc1ccc(F)c(S(=O)(=O)NC(=O)C2(C)CCN2C(=O)c2ccco2)c1` (stereo not given), the inhibition was 24.2% (active).

With `CC1(C)S[C@@H]2[C@H](NC(=O)COc3ccccc3)C(=O)N2C1C(=O)OCc1ccccc1` (stereo not given in full), the inhibition was 26.2% (active).

For the compound `O=C(c1ccc(N2CCCC2=O)cc1)N1CCN(c2ccc(C(F)(F)F)cc2[N+](=O)[O-])CC1`, the inhibition was -0.8% (inactive).

As to `CCOC(=O)N1CCN(C(=O)Cc2ccc(-n3c(=S)[nH]c4ccccc4c3=O)cc2)CC1`, the inhibition is 2.6% (inactive).

Regarding `O=C(Cc1ccccc1)Nc1cccc(C(=O)N/N=C/c2ccco2)c1`, the inhibition is -32.3% (inactive).

Turning to `CC(C)(C)OC(=O)C[C@@H]1C/C=C\C[C@@H](CC(=O)N(CCO)Cc2ccccc2)C(=O)N[C@H](Cc2ccccc2)COC1=O`, the inhibition is -9.4% (inactive).

Turning to `Cc1cccc(C(=O)Nc2ccccc2C(=O)NCc2cccnc2)c1`, the inhibition was 3.7% (inactive).

In the case of `Cc1noc(C)c1CSCC(=O)Nc1ccc(Br)cc1Cl`, the inhibition was 12.2% (inactive).

`CNS(=O)(=O)c1cnccc1N1CCN(c2cccc(C)c2)CC1`: the inhibition was -5.1% (inactive).

In the case of `COc1ccc(CN2[C@@H](CC(=O)O)c3cc(F)ccc3S2(=O)=O)cc1`, the inhibition is 26.2% (active).

In the case of `CCOc1ccc(-c2nc(C)sc2CC(=O)O)cc1`, the inhibition was 0.2% (inactive).

Regarding `Cc1cc2c(cc1C)N(C(=O)CN1C(=O)c3ccccc3C1=O)C(C)(C)c1ssc(=S)c1-2`, the inhibition was 23.1% (active).

Take `CCOC(=O)N1CCN(C(=O)C(C)NC(=O)c2ccco2)CC1` (stereo not given): the inhibition is 5.9% (inactive).

In the case of `CC(=O)C(C)n1cnc2scc(-c3ccc(C)cc3)c2c1=O` (stereo not given), the inhibition was 7.4% (inactive).

Take `Cc1ccc(C(=O)NC(C)C(c2cccs2)N2CCOCC2)cc1C` (stereo not given): the inhibition was -2% (inactive).

As to `CCN1C(=S)N[C@@H](CCc2ccccc2)[C@H](C(=O)OC)[C@H]1C`, the inhibition was 10.2% (inactive).

`O=C(Cc1ccc(S(=O)(=O)N2CCOCC2)s1)N1CCN(c2ccc(C(F)(F)F)cc2[N+](=O)[O-])CC1`: the inhibition is 27.6% (active).

As for `COc1ccc(CN2CCCC(N3CCc4ccccc4C3)C2)c(O)c1` (stereo not given), the inhibition is 5% (inactive).

As for `Cc1onc(-c2ccccc2)c1C(=O)N1CCN(S(=O)(=O)c2ccccc2C(F)(F)F)CC1`, the inhibition is -195% (inactive).

Consider `CCOC(=O)c1cnn(Cc2ccccc2Cl)c1N`, for which the inhibition is -3.4% (inactive).

As to `Cc1ccc(S(=O)(=O)N(CC(O)CN2C(=O)NC(C)(C)C2=O)c2cccc([N+](=O)[O-])c2)cc1` (stereo not given), the inhibition was 24.8% (active).

With `Cc1cc(Cl)ccc1C(=O)C1CCCN(C(=O)c2nonc2C)C1` (stereo not given), the inhibition was -2.6% (inactive).

Regarding `COc1cc2c(=O)n(C)c3ccccc3c2cc1OC`, the inhibition is 0% (inactive).

With `CN1CCN(c2cc3c(cc2F)c(=O)c(C(=O)O)cn3CCF)CC1`, the inhibition is 11.3% (inactive).

For `COc1cccc(NC(=O)N2CCC(NC(=O)C(Cc3cccc(C)c3)NC(C)=O)CC2)c1` (stereo not given), the inhibition was 9.8% (inactive).

Take `Cc1cc(OC(C)C(=O)NC2CC(C)(C)NC(C)(C)C2)c2c(C)cc(=O)oc2c1` (stereo not given): the inhibition was 1.2% (inactive).

`CC1=C(C(N)=O)C(c2sccc2C)n2nnnc2N1` (stereo not given): the inhibition is -5.6% (inactive).

For the compound `COC(CNC(=O)c1ccc2c(c1)ncn2-c1cc(C)cc(C)c1)OC`, the inhibition is -2.4% (inactive).

For the compound `C=CCOc1ccc(C2/C(=C(\O)c3c(C)[nH]c(C(=O)OC)c3C)C(=O)C(=O)N2CCN(C)C)cc1` (stereo not given), the inhibition is 29.5% (active).

Consider `Cc1n[nH]c(C)c1S(=O)(=O)N1CCCC(C(=O)NCC2COc3ccccc3O2)C1` (stereo not given), for which the inhibition is 6.3% (inactive).

On to `C=CCOc1nc2c(c(=O)n(C)c(=O)n2C)n1Cc1ccc(Cl)cc1Cl`, for which the inhibition was 7.1% (inactive).

For the compound `Cc1cccc(C)c1NC(=O)C(c1ccc(C(F)(F)F)cc1)n1c(=O)c(-c2ccco2)nc2ccccc21` (stereo not given), the inhibition is -67% (inactive).

Regarding `Cc1cccc(N2CCN(C(c3ccc(N(C)C)cc3)c3nnnn3C(C)(C)C)CC2)c1C` (stereo not given), the inhibition was -6.2% (inactive).

For the compound `Cc1cc(C(C)(C)C)cc(S(=O)(=O)Nc2ccc(C(=O)O)cc2)c1C`, the inhibition was 7.7% (inactive).

As to `Clc1ccc(Cc2nnc(-c3cccs3)o2)cc1`, the inhibition is -15.6% (inactive).

For the compound `COc1ccc(OCC(=O)NCCc2ccc(S(N)(=O)=O)cc2)cc1`, the inhibition was -12.6% (inactive).

For the compound `Cc1csc(=O)n1CCC(=O)OCC(=O)NNC(=O)c1ccc(Br)cc1`, the inhibition was -1.9% (inactive).

On to `Cc1scc(C(=O)NNC(=S)NCc2ccccc2)c1C`, for which the inhibition is 6.1% (inactive).

`CC(C)NC(=O)c1ccccc1S(=O)c1ccccc1C#N` (stereo not given): the inhibition was -10.3% (inactive).

By inhibition is commonly meant the drop in the measured response relative to a control, in per cent.
